Screening data from PubChem.
Hits are enriched below; roughly 1.5% of the tested compounds scored in any of these assays.
Myeloid diff 2 – induction of myeloid progenitor differentiation, primary screen, cell-based, flow cytometry, MLPCN library | ER-HoxA9 myeloid progenitors, lysozyme-GFP differentiation | calls only at 10 µM | AID 624256, 2012 | actives 1% (n = 360,000);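 active = normalized GFP-positive differentiation at or above the plate's own cutoff, the solvent-only control mean plus 3 SD; inconclusive = no clear call, values can overlap the other calls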;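 note: cells exposed to compound for four days before flow analysis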
TLR4-MyD88 BLA – inhibitors of TLR4-MyD88 association in cells, primary screen, cell-based, HeLa CL3-4, BLA complementation, FRET ratio | Toll-like receptor 4 (Homo sapiens) + Myeloid differentiation primary response protein … | HeLa CL3-4 TLR4/MyD88 BLA complementation | inhibition, % at 8.4 µM | actives 0.18% (n = 200,000); in the data active = inhibition above about 25%;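 note: 0% = vehicle and 100% = reference inhibitor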
Target sequence (O00206 whole entry, looked up): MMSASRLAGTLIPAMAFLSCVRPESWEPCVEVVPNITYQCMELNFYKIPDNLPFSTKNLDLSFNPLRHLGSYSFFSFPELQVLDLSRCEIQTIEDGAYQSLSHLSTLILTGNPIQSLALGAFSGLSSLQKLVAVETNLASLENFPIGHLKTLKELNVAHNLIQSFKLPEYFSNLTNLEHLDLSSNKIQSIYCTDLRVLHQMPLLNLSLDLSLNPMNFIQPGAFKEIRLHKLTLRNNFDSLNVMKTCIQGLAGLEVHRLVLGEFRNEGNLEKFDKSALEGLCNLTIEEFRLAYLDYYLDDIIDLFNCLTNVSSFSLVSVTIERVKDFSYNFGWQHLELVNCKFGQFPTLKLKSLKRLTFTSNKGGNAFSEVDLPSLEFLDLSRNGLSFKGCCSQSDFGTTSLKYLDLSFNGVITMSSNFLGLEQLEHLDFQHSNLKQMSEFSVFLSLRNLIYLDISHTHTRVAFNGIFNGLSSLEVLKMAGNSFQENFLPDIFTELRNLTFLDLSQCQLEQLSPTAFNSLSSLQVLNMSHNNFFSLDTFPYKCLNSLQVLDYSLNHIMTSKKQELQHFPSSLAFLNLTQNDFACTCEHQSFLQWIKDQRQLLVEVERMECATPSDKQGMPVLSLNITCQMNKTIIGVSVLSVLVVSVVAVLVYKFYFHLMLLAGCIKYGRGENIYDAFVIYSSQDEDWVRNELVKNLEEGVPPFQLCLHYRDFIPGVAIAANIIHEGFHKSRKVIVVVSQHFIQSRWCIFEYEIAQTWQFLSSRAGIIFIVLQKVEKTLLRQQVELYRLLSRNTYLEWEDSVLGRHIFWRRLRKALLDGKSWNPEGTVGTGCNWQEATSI
Target sequence (Q99836 whole entry, looked up): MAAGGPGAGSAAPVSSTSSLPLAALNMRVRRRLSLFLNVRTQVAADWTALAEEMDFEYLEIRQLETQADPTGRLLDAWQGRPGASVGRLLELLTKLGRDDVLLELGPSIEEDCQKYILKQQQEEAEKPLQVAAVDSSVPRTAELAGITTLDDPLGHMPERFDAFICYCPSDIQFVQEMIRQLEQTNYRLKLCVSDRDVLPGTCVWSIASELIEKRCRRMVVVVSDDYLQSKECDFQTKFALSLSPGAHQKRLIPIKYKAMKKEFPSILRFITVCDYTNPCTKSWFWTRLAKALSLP
TLR9-MyD88 block – inhibitors of TLR9-MyD88 association in cells, primary screen, cell-based, CHO, BLA complementation, fluorescence; Toll-like receptor 9 (Homo sapiens) + Myeloid differentiation primary response protein …; CCF4 FRET ratio; inhibition, % at 4.98 µM; actives 0.21% (n = 340,000); AID 504734, 2011;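 active = inhibition above the mean over all tested compounds plus 3 SD, cut at about 21% in these data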;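 note: 0% = DMSO only wells and 100% = clavulanate BLA inhibitor control wells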
NOD2 RIPK2 PPI – NOD2-RIPK2 binding disruptors in cells, primary screen, fluorescence, CHO cells, BLA complementation | Receptor-interacting serine/threonine-protein kinase 2 (Homo sapiens), O43353 | actives 0.38% (n = 360,000) | CCF4 ratio | inhibition, % at 4.98 µM; in the data active = inhibition above about 21%;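 note: 0% = vehicle only and 100% = reference blocker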
* hit, by the source's call; ! = not confirmed by another sample.

Results for Cc1ccc(Cl)cc1N1CCN(Cc2nc3c(c(=O)[nH]c(=O)n3C)n2Cc2ccccc2F)CC1 ?
Myeloid diff 2: inactive; TLR9-MyD88 block: 13.5; NOD2 RIPK2 PPI: 10.8

How did O=C(NCc1ccccc1)C(C1CC1)n1c(CSCCOc2ccccc2)nc2ccccc21 (stereo not given) do in these assays?
Myeloid diff 2: inactive; NOD2 RIPK2 PPI: 5.5

What do the screens show for `COc1ccccc1[C@H]1C(c2ccccc2)=NN(c2ccccc2)[C@@H]1CO`?
Myeloid diff 2: inactive; TLR9-MyD88 block: -4.6; NOD2 RIPK2 PPI: 14.5

What do the screens show for `CCOc1ccc(CN(C)CC(=O)Nc2ccc([N+](=O)[O-])cc2Cl)cc1`?
Myeloid diff 2: active; TLR4-MyD88 BLA: -13.1; TLR9-MyD88 block: 1.9; NOD2 RIPK2 PPI: -14.3

Results for COc1ccc(-c2sc3ccc(OC)cc3c2C#Cc2cncn2C)cc1 ?
Myeloid diff 2: active; TLR9-MyD88 block: -8.4; NOD2 RIPK2 PPI: -1.1

Results for Cc1nc2c(OCc3ccc(OC(F)F)cc3)cccn2c1N(C)C(=O)CCC1CCCC1 ?
Myeloid diff 2: inactive; NOD2 RIPK2 PPI: -3.8

Results for Cc1cccc(C)c1NC(=O)C1(C)CN(S(C)(=O)=O)CC(=O)N1Cc1ccco1 (stereo not given) ?
Myeloid diff 2: inactive; NOD2 RIPK2 PPI: -3.9

Results for O=c1cc(-c2ccc(O)cc2)oc2c1ccc1ccccc12 ?
Myeloid diff 2: inactive; TLR9-MyD88 block: 1.1; NOD2 RIPK2 PPI: -0.7

Results for O=C1OC(c2ccccc2)(c2ccc3cc(O)ccc3c2)c2ccccc21 (stereo not given) ?
Myeloid diff 2: active; TLR9-MyD88 block: 1.2; NOD2 RIPK2 PPI: 13.5

What do the screens show for `CCOC(=O)/C(=C/C=C1\Sc2cc(C)c(C)cc2N1CC)C(C)=O`?
Myeloid diff 2: active; TLR4-MyD88 BLA: -0.1; TLR9-MyD88 block: -1.2; NOD2 RIPK2 PPI: -1.4

What do the screens show for `COc1ccc(NC(=O)C2CCCCN2S(=O)(=O)c2ccccc2)cc1S(=O)(=O)N1CCOCC1` (stereo not given)?
Myeloid diff 2: inactive; TLR9-MyD88 block: -3.7; NOD2 RIPK2 PPI: -19.0

How did CCOC(=O)N1CCN(C(=O)COc2ccc(S(=O)(=O)NCc3ccccc3)cc2)CC1 do in these assays?
Myeloid diff 2: active; TLR4-MyD88 BLA: 3.6; TLR9-MyD88 block: -7.1; NOD2 RIPK2 PPI: -5.2

How did COC(=O)[C@@]12C[C@@H](CC(=O)NCc3ccc(OC)c(OC)c3)C(=O)N(Cc3ccc4c(c3)OCO4)C1=CCC(C)(C)C2 do in these assays?
Myeloid diff 2: inactive; NOD2 RIPK2 PPI: -5.2

Results for COc1cccc2cc(-c3nc4ccccc4[nH]3)c(=O)oc12 ?
Myeloid diff 2: inactive; TLR9-MyD88 block: -0.5; NOD2 RIPK2 PPI: 3.4

What do the screens show for `c1cnc2nc3c4ccccc4c4ccccc4c3nc2c1`?
Myeloid diff 2: active; TLR9-MyD88 block: -0.1; NOD2 RIPK2 PPI: -1.6

What do the screens show for `O=C(CCS(=O)(=O)c1ccccc1)Nc1ccc(N2CCN(Cc3ccccc3)CC2)cc1`?
Myeloid diff 2: active; TLR9-MyD88 block: -7.8; NOD2 RIPK2 PPI: 4.7

What do the screens show for `COCCn1c(CN2CCN(c3cccc(Cl)c3)CC2)nc2c1c(=O)n(C)c(=O)n2C`?
Myeloid diff 2: inactive; TLR4-MyD88 BLA: 3.7; TLR9-MyD88 block: 1.0; NOD2 RIPK2 PPI: -1.6

How did O=C(NCc1ccc(F)cc1)c1cccc2c1C(=O)c1ccc(N3CCC(N4CCCCC4)CC3)cc1S2(=O)=O do in these assays?
Myeloid diff 2: active; TLR9-MyD88 block: 6.8; NOD2 RIPK2 PPI: 18.1

How did Cc1c(N=Cc2ccco2)c(=O)n(-c2ccccc2)n1C do in these assays?
Myeloid diff 2: inactive; TLR4-MyD88 BLA: -2.5; TLR9-MyD88 block: -2.3; NOD2 RIPK2 PPI: 0.1

What do the screens show for `CCn1cc(C(=O)NC(C)C23CC4CC(CC(C4)C2)C3)cn1` (stereo not given)?
Myeloid diff 2: active; TLR4-MyD88 BLA: -7.9; TLR9-MyD88 block: -5.5; NOD2 RIPK2 PPI: -8.1

Results for CCOC(=O)/C=c1\s/c(=C\c2ccc(-c3ccccc3)cc2)c(=O)n1CC(=O)NCc1ccc2c(c1)OCO2 ?
Myeloid diff 2: inactive; TLR4-MyD88 BLA: -6.2; TLR9-MyD88 block: -0.6; NOD2 RIPK2 PPI: 0.4

How did O=C(Nc1nc(-c2cccs2)cs1)c1cccc(S(=O)(=O)N2CCCCCC2)c1 do in these assays?
Myeloid diff 2: active; TLR4-MyD88 BLA: -0.1; TLR9-MyD88 block: 2.6; NOD2 RIPK2 PPI: -8.4

What do the screens show for `COc1cc(/C=C2/C(=O)NN(c3ccc(C)c(Cl)c3)C2=O)cc([N+](=O)[O-])c1O`?
Myeloid diff 2: active; TLR9-MyD88 block: -0.7; NOD2 RIPK2 PPI: 1.2

How did COc1ccccc1CCNC(=O)Cn1ccc2cc(S(=O)(=O)N3CCC(C)CC3)ccc21 do in these assays?
Myeloid diff 2: active; TLR9-MyD88 block: 4.2; NOD2 RIPK2 PPI: -1.9

Results for Cc1cc(=O)oc2c(CN3CCN(C)CC3)c(O)c(Cl)cc12 ?
Myeloid diff 2: inactive; TLR4-MyD88 BLA: 7.3; TLR9-MyD88 block: -2.9; NOD2 RIPK2 PPI: -14.9

What do the screens show for `Cc1ccc(C(=O)NCCn2c(N)c(C#N)c3nc4ccccc4nc32)cc1`?
Myeloid diff 2: active; TLR4-MyD88 BLA: 2.9; TLR9-MyD88 block: 3.8; NOD2 RIPK2 PPI: 3.0

Results for COc1cc(/C=C2/C(=O)NN(c3cccc(C)c3)C2=O)cc([N+](=O)[O-])c1O ?
Myeloid diff 2: inactive; TLR4-MyD88 BLA: 7.0; TLR9-MyD88 block: 4.7; NOD2 RIPK2 PPI: 2.4

What do the screens show for `C/C(=N\NC(=S)Nc1cc(S(=O)(=O)N2CCOCC2)ccc1Cl)c1ccc(N2CCOCC2)cc1`?
Myeloid diff 2: active; TLR9-MyD88 block: 3.4; NOD2 RIPK2 PPI: 7.0

What do the screens show for `Cc1ccc([C@H]2N[C@]3(CCCN(Cc4ccc(Br)cc4)C3=O)[C@H]3C(=O)N(C)C(=O)[C@@H]23)cc1`?
Myeloid diff 2: inactive; TLR9-MyD88 block: 1.5; NOD2 RIPK2 PPI: -0.1

How did COc1ccc(CC(=O)Nc2cccc(S(=O)(=O)N3CCCCCC3)c2)cc1OC do in these assays?
Myeloid diff 2: active; TLR4-MyD88 BLA: -4.3; TLR9-MyD88 block: 1.4; NOD2 RIPK2 PPI: -8.3

What do the screens show for `Cc1c(Nc2cc(N3CCOCC3)c3nonc3c2[N+](=O)[O-])c(=O)n(-c2ccccc2)n1C`?
TLR4-MyD88 BLA: -4.0
